MCF10A rerep – induces DNA re-replication in MCF 10a normal breast cells; MCF 10A DNA re-replication, Hoechst nuclear intensity, 48 h; Potency, µM (titrated, usually from 46.1 µM), usual class: activators; hit rate 2.9% among 350,000; note: nearly all actives have a fitted effect of over 50% in size
HT1080-NT tox – kills 2HG-producing HT-1080-NT fibrosarcoma cells. HT-1080-NT fibrosarcoma viability, CellTiter-Glo ATP luminescence, 48 h. Potency, µM (series often up to 46.1 µM), hits mostly cytotoxic. hit rate 1.6% among 360,000. AID 686970;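 note: NT is the 2HG producing partner of a matched IDH1 knockdown line; nearly all actives have a fitted effect of over 55% in size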
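Fibrosarcoma NT cells, 750 per well in 5% FBS RPMI, were exposed to compound for 48 hours. Viability: CellTiter-Glo luminescence.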
KB-3-1 tox – KB-3-1 parental cell cytotoxicity; KB-3-1 viability, CellTiter-Glo ATP luminescence, 72 h; Potency, µM (highest dose often 46.1 µM), most hits filed as cytotoxic; hit rate 1.4% among 400,000; AID 1347075; note: nearly all actives have a fitted effect of over 60% in size
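Cytotoxicity in the drug-sensitive parental line KB-3-1 was scored as loss of CellTiter-Glo luminescence following 72 h incubation with compound. Values come from curve fitting of normalized concentration-response data.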
HT1080 IDH1KD tx – toxicity to HT-1080 IDH1 knockdown cells (counter line) | AID 686971 | hit rate 2% among 360,000 | Potency, µM (series often up to 46.1 µM), usual class: cytotoxic | HT-1080 IDH1 knockdown viability, ATP luminescence, 48 h
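After a 2 h attachment period, IDH1KD HT-1080 cells took pin-transferred compound for 48 h at 37 °C; ATP-based luminescence after 10 min room-temperature reagent incubation reported viability.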
SW480 rereplic – DNA re-replication induction in SW480 cells; SW480 DNA re-replication, Hoechst DNA content imaging, 48 h; Potency, µM (top dose mostly 46.1 µM), most hits filed as activators; hit rate 1.8% among 340,000; AID 624297; note: nearly all actives have a fitted effect of over 55% in size
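DNA re-replication was detected as more nuclei of elevated Hoechst intensity after 48 hr exposure to compound (23 nL pinned per well of 250 cells).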
KB-V1 cytotox – KB-V1 MDR subline cytotoxicity. KB-V1 MDR cells viability, CellTiter-Glo, 72 h. Potency, µM (top dose mostly 46.1 µM), actives largely listed as cytotoxic. hit rate 3.4% among 400,000. AID 1347076; note: nearly all actives have a fitted effect of over 60% in size
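Drug-selected KB-V1 cells, grown in DMEM lacking phenol red with 10% FBS, receive compound titrations; after three days at 37 degrees C, surviving cell ATP is quantified by CellTiter-Glo luminescence and responses normalized and curve-fitted.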
Of the large screens only hits and unclear results are named; the others gave an inactive call. Most compounds without a hit are left out; they make up all but 7.9% or so of the library. Calls come from the whole dose curve; as a rule, active = well fitted curve in the direction sought with a large enough effect; inconclusive = small, poorly fitted or top-dose-only effect, or another doubt; inactive = no such curve, though single readings can be large; an effect the other way counts as inactive or inconclusive.

CCOc1ccc(Br)cc1C1C(C(=O)Nc2ccccc2OC)=C(C)Nc2nnnn21 (configuration not stated)	none (no result: MCF10A rerep, HT1080-NT tox, HT1080 IDH1KD tx, SW480 rereplic)
COc1cccc(CNC(=O)COc2ccc(C(=O)c3ccccc3)cc2)c1	MCF10A rerep inconclusive, HT1080-NT tox inconclusive, KB-3-1 tox inconclusive, HT1080 IDH1KD tx inconclusive, SW480 rereplic inconclusive, KB-V1 cytotox 21µM
COC(=O)c1c(-c2ccc3ccccc3c2)csc1NC(=O)Cc1ccc(OC)c(OC)c1	MCF10A rerep inconclusive, KB-3-1 tox inconclusive, SW480 rereplic inconclusive, KB-V1 cytotox 15µM
CC(C)N(C(=O)COc1ccc(Br)cc1Cl)C(C)C	KB-V1 cytotox 15µM
CC1(C)CC(=O)c2sc(NS(=O)(=O)c3ccc(Br)cc3)nc2C1	MCF10A rerep 0.581µM
CC1=CN2C(=N)/C(=C/c3ccco3)C(=O)N=C2S1	none
CCOC(=O)C1CCN(C(=O)c2c(C)nn(-c3ccc(F)cc3)c2-n2cccc2)CC1	KB-V1 cytotox inconclusive (no result: MCF10A rerep, HT1080-NT tox, HT1080 IDH1KD tx, SW480 rereplic)
COc1ccc(C(=O)/C=C/C(=O)N(CC(=O)NC2CCCCC2)CC2CCCO2)c(O)c1 (configuration not stated)	MCF10A rerep 11.6µM, KB-3-1 tox inconclusive, HT1080 IDH1KD tx inconclusive, KB-V1 cytotox inconclusive
CCCN1CCN(C(=O)c2cc(COc3ccc4ncccc4c3)on2)CC1	KB-3-1 tox inconclusive, KB-V1 cytotox inconclusive
CC(C)c1nnc(NC(=O)c2nc(S(=O)(=O)Cc3ccc(F)cc3)ncc2Cl)s1	MCF10A rerep 0.73µM, HT1080-NT tox 26µM, KB-3-1 tox inconclusive, HT1080 IDH1KD tx 23µM, SW480 rereplic 1.3µM
N#C/C(=C\c1cn(Cc2ccccc2)c2ccccc12)C(=O)NCc1ccco1	MCF10A rerep 21µM, SW480 rereplic inconclusive
OCc1ccccc1-c1cnc2sc(NCc3ccc(F)cc3)nn12	none (no result: MCF10A rerep, SW480 rereplic)
CCOC(=O)c1c(NC(=O)COc2ncnc3sccc23)sc2c1CCC2	HT1080-NT tox inconclusive, HT1080 IDH1KD tx inconclusive, KB-V1 cytotox 3.3µM
CCOc1ccc(Nc2cc(C)nc3ccc(C)cc23)cc1	HT1080-NT tox 29µM, KB-3-1 tox inconclusive, HT1080 IDH1KD tx inconclusive, KB-V1 cytotox inconclusive
COC(CN(C)C(C(=O)NC1CCCCC1)c1ccccc1)OC (configuration not stated)	KB-V1 cytotox inconclusive
COc1ccccc1C(O)c1nccn1C (configuration not stated)	none
COCOc1ccc(/C=C2/Oc3cc(OCOC)cc(OCOC)c3C2=O)c(OCOC)c1	MCF10A rerep 6.51µM, SW480 rereplic inconclusive
CC(=O)Nc1ccc(-c2ccnc3c2CC(C)(C(=O)Nc2cccc(C(F)(F)F)c2)O3)cc1 (configuration not stated)	HT1080-NT tox inconclusive, HT1080 IDH1KD tx inconclusive, KB-V1 cytotox inconclusive (no result: MCF10A rerep, SW480 rereplic)
COc1ccc(CC2S/C(=N/N=C/c3ccccc3O)NC2=O)cc1 (configuration not stated)	MCF10A rerep 23µM, KB-3-1 tox inconclusive, SW480 rereplic 2.9µM
COCCNC(=O)/C(C#N)=C/C=C/c1ccccc1[N+](=O)[O-]	MCF10A rerep 15µM, HT1080-NT tox inconclusive, HT1080 IDH1KD tx inconclusive, KB-V1 cytotox inconclusive
COc1cc2nc(N3CCCN(C)CC3)nc(N3CCN(C)CC3)c2cc1OC	none (no result: MCF10A rerep, KB-3-1 tox, SW480 rereplic, KB-V1 cytotox)
